Experimental data published in PubChem BioAssay AID2235 (The Scripps Research Institute Molecular Screening Center, 2010).
Out of some 320,000 compounds screened, about 2,800 (0.88%) were called active.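 The calls were made as follows: active = inhibition above the mean inhibition of all tested compounds plus 3 SD, computed separately for each screening campaign (cut at about 15% in these data); inactive = the rest.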 The list comes from a sample in which actives are over-represented; it also holds similar structures and randomly drawn compounds.

Each compound was assayed against Serine/threonine-protein phosphatase PP1-alpha catalytic subunit (Homo sapiens) (UniProt P62136) (assay: inhibition of human PP1 catalytic subunit – biochemical, fluorescence, OMFP substrate, single point, counter-screen for PP5 inhibitor project, primary screen (AID 2235)). Settings: purified PP1alpha, at 6.7 µM, active compounds read high.
Serine/threonine-protein phosphatase PP1-alpha catalytic subunit (Homo sapiens), sequence (P62136 whole entry, looked up): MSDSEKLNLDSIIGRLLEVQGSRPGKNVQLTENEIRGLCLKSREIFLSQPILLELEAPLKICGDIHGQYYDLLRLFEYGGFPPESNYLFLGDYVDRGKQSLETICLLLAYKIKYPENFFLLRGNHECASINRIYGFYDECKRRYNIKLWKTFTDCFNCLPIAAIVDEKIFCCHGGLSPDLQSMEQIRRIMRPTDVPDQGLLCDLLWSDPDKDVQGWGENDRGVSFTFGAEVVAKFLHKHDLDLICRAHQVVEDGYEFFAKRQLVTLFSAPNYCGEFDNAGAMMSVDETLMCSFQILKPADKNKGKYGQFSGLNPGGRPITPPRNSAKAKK

With CCn1c(=O)c(C(=O)NCc2ccc3c(c2)OCO3)c(O)c2ccccc21 as the compound, how does the inhibition read?
The inhibition was -4.95% (inactive).

With C=CCn1c(SCc2ccc(C(=O)NCCO)cc2)nc2ccccc2c1=O as the compound, how does the inhibition read?
Its inhibition is 2.26% (inactive).

How did the inhibition turn out when C=CCn1c(SCc2csc(C)n2)nc2scc(-c3ccc(C)o3)c2c1=O was run?
The inhibition was -0.82% (inactive).

With Cc1ccc([C@@H]2CC=C(C(=O)O)[C@H](c3cccc(Cl)c3)N2S(=O)(=O)c2ccc(C)cc2)cc1 as the compound, how does the inhibition read?
The inhibition was 5.69% (inactive).

For O=C(NC(Cc1c[nH]c2ccccc12)C(=O)O)/C(=C/c1ccco1)NC(=O)c1ccccc1 (centres undefined), which inhibition is on record?
Its inhibition is -3.53% (inactive).

With CCOc1ccc(C(=O)NC(C(=O)NCc2ccccn2)C(C)C)cc1 (centres undefined) as the compound, how does the inhibition read?
Its inhibition is 1.59% (inactive).

O=C(NCC(c1ccco1)N1CCc2ccccc2C1)c1ccccc1Cl (centres undefined) was tested. Which inhibition did it give?
The inhibition was -5.84% (inactive).

Which inhibition does the source give for C=CCNC(=O)CC12CC3CC(C1)CC(CC(=O)NCC=C)(C3)C2 here?
The inhibition was -3.18% (inactive).

With COc1ccc(NC(=O)c2cn(-c3ccccc3)nc2SC)cc1 as the compound, how does the inhibition read?
The inhibition was 0.29% (inactive).

CCOC(=O)Cc1cc(=O)[nH]c(=O)[nH]1 was tested. Which inhibition did it give?
The inhibition was -3.59% (inactive).

Cc1cccc(Nc2nnc(SCC(=O)c3c(N)n(C4CC4)c(=O)[nH]c3=O)s2)c1C was tested. Which inhibition did it give?
Its inhibition is -0.71% (inactive).

With COc1cc2nc(Cl)nc(NCCO)c2cc1OC as the compound, how does the inhibition read?
The inhibition was -3.14% (inactive).

Which inhibition does the source give for Cc1noc(/C=C/c2ccco2)c1S(=O)(=O)N1CCC(C(=O)Nc2ccc(Cl)cn2)CC1 here?
Its inhibition is 0.73% (inactive).

With COc1cc(/C=C/C(=O)OCC(=O)NC(=O)NCc2ccccc2)ccc1OCC#N as the compound, how does the inhibition read?
The inhibition was -4.2% (inactive).

COc1cccc(/C=N/NC(=O)c2[nH]nc3c2CCc2ccccc2-3)c1O was tested. Which inhibition did it give?
The inhibition was 25% (active).

NS(=O)(=O)c1cccc(NC(=O)CN2CCCc3ccccc32)c1 was tested. Which inhibition did it give?
Its inhibition is -0.85% (inactive).

Which inhibition does the source give for O=C(NNC(=O)C(O)c1ccccc1)NC1CCCCC1 (centres undefined) here?
Its inhibition is -1.2% (inactive).

How did the inhibition turn out when CN(C(=O)COC(=O)c1cc(-c2ccco2)nc2ccccc12)C1CCS(=O)(=O)C1 (centres undefined) was run?
Its inhibition is 41.1% (active).

Which inhibition does the source give for Cc1ccc(-c2nn(-c3ccccc3)cc2CN(Cc2ccccc2)C(=O)CCC(=O)O)o1 here?
Its inhibition is -2.67% (inactive).

Which inhibition does the source give for C[C@H](NC(=O)[C@@H]1Cc2ccccc2CN1C(=O)OC(C)(C)C)C(=O)NC1CCCC1 here?
The inhibition was -1.9% (inactive).

With CCOc1ccc(NC(=O)c2ccc(NC(=O)COC(=O)c3ccc(NC(=O)CC#N)cc3)cc2)cc1 as the compound, how does the inhibition read?
Its inhibition is 75.8% (active).

How did the inhibition turn out when COc1ccc(C(C#N)Nc2ccc(C)cc2)cc1 (centres undefined) was run?
The inhibition was -2.92% (inactive).

With CC(C)(C)C(=O)NC(NC(=S)Nc1ccc(S(N)(=O)=O)cc1)C(Cl)(Cl)Cl (centres undefined) as the compound, how does the inhibition read?
The inhibition was 1.25% (inactive).

Which inhibition does the source give for O=C(COC(=O)c1ccc(Oc2ccccc2)cc1)Nc1nnc(-c2ccccc2)o1 here?
The inhibition was 23.5% (active).

How did the inhibition turn out when O=C(Nn1c(SCc2ccc([N+](=O)[O-])cc2)nc2ccccc2c1=O)c1ccc(F)cc1 was run?
Its inhibition is 15.9% (active).

Fc1cccc(Cl)c1COc1ccc(-c2nnco2)cc1 was tested. Which inhibition did it give?
Its inhibition is 0.3% (inactive).

How did the inhibition turn out when Cc1cc(NC(=O)CSCc2nc(-c3cccc(Cl)c3)oc2C)no1 was run?
Its inhibition is 0.91% (inactive).

How did the inhibition turn out when CC(=O)c1ccc(N2CCN(C(=O)C3CCN(S(=O)(=O)c4ccc5c(c4)CC(C)N5C(=O)C4CC4)CC3)CC2)cc1 (centres undefined) was run?
Its inhibition is 8.74% (inactive).

For O=C(Nc1nnc(-c2ccccc2)o1)c1cc(-c2cccs2)nc2ccccc12, which inhibition is on record?
Its inhibition is 34.7% (active).
